Inconclusive results are not listed. The source made the active and inactive calls. Calls come from the whole dose curve; as a rule, active = well fitted curve in the direction sought with a large enough effect; inconclusive = small, poorly fitted or top-dose-only effect, or another doubt; inactive = no such curve, though single readings can be large; an effect the other way counts as inactive or inconclusive. *1 amine or outer side, *2 acyl side, *3 side chain or, on linkers, in order; H or OH if unused. Where a SMILES comes first, the peptide text is derived from it. Bridges are numbered along the chain shown (N, C = ends). X6 = O=C(CCC[*:2])[*:1]
Assays:
[1] = molecular target: Glutathione peroxidase 1 (Homo sapiens) (UniProt P07203); test: Primary qHTS Assay for Inhibitors of Recombinant Selenoprotein Glutathione Peroxidase 1 (GPX1) (AID 1845191); note: nearly all actives have a fitted effect of over 65% in size; for activity, negative = inhibition: % is set by controls: 0 for no effect and ±100 for the full control effect
Procedure, shortened: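 NADPH consumption tracked by fluorescence at 340/450 nm between t=0 and t=15 min, room temperature. Final mix: 10 nM GPX1, 100 nM glutathione reductase, 1 mM GSH, 0.5 mM NADPH, 0.5 mM cumene hydroperoxide, 0.01% BSA; 30 min compound–enzyme preincubation.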

[2] = molecular target: Phospholipid hydroperoxide glutathione peroxidase GPX4 (Homo sapiens) (UniProt P36969); test: Primary qHTS Assay for Inhibitors of Recombinant Selenoprotein Glutathione Peroxidase 4 (GPX4) (AID 1845192); note: series mostly up to about 50 µM; % is set by controls: 0 for no effect and ±100 for the full control effect; nearly all actives have a fitted effect of over 65% in size
Procedure, shortened: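 NADPH consumption followed by fluorescence at 340/450 nm, t=0 and after 15 min at room temperature. Reaction started with cumene hydroperoxide (0.5 mM final) after 30 min compound–GPX4 preincubation; final 200 nM GPX4, 100 nM GR, 1 mM GSH, 0.5 mM NADPH.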

[3] = molecular target: Luciferin 4-monooxygenase (Photinus pyralis) (UniProt P08659); test: Primary firefly luciferase (FLuc) qHTS assay for identification of artifact compounds. (AID 1845220); note: nearly all actives have a fitted effect of over 60% in size;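 for activity change, negative = inhibition: series mostly up to about 54 µM; plate controls were DMSO vehicle for no effect and no enzyme for full effect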
Procedure, shortened: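 Cell-free, 1536-well qHTS. Buffer pH 7.6 with 0.01% Tween-20 and 0.05% BSA; 10 uM D-luciferin, 10 uM ATP; 10 nM P. pyralis luciferase; luminescence after 5 min.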

[4] = Primary fluorescence-based thiol-reactive (MSTI) qHTS assay for identification of artifact compounds. (AID 1845221); note: nearly all actives have a fitted effect of over 65% in size; note: potency is the fitted concentration of half-maximal effect;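 for activity change, negative = thiol reactive: series mostly up to about 54 µM; thiol-reactive compounds lower the probe fluorescence signal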
Procedure, shortened: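 Thiol-reactive compounds detected by quenching of 4 uM MSTI fluorescence (525/598 nm) after 1 h room-temperature dark incubation in PBS pH 7.4, 2% DMSO. qHTS titration; percent inhibition Hill-fitted against Acetyl-MSTI/MSTI controls.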

[5] = tested on: Nanoluciferase (engineered Oplophorus gracilirostris luciferase); test: Primary Nanoluciferase (NLuc) qHTS assay for identification of artifact compounds. (AID 1845222);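 note: series mostly up to about 54 µM; 0% = DMSO and -100% = no enzyme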
Procedure, shortened: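 Compounds are pinned into diluted (1:55) conditioned medium of NLuc-expressing S16 cells and held 15 min at room temperature protected from light. Nano-Glo substrate follows, and luminescence is read 5 min later.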

Glutathione peroxidase 1 (Homo sapiens), sequence (P07203 whole entry, looked up): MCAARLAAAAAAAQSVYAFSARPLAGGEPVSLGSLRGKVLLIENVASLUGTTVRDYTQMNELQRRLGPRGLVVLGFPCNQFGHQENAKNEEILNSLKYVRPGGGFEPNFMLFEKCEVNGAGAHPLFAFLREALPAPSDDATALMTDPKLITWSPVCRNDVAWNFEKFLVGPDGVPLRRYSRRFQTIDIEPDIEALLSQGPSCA
Phospholipid hydroperoxide glutathione peroxidase GPX4 (Homo sapiens), sequence (P36969 whole entry, looked up): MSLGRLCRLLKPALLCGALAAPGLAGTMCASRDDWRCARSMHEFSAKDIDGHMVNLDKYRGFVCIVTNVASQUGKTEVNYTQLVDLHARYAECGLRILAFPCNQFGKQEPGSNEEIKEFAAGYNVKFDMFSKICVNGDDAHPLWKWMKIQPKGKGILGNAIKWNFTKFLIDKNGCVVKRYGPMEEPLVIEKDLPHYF

C[C@@H]1CC[C@]2(C)C(C[C@@H](O)[C@H](O)[C@]23CO3)[C@@]1(C)CCc1ccoc1 (stereo not given in full)
inactive: Potency [1] | Potency [2] | Potency [3] | Potency [4] | Potency [5]

CC(=O)OC1C(O)CC(O[C@@H]2O[C@H](CO)[C@@H](O)[C@H](O)[C@H]2O)C2CCC3C(=O)OC(c4ccoc4)CC3(C)C21 (stereo not given in full)
inactive: Potency [1] | Potency [2] | Potency [3] | Potency [4] | Potency [5]

COC1CC(=O)CCC(C)OC(=O)CC1O (stereo not given)
inactive: Potency [1] | Potency [2] | Potency [3] | Potency [4] | Potency [5]

CC(=O)O[C@@H]1C[C@]2(C)[C@@]3(CCC4[C@@]5(C)CC[C@H](O[C@@H]6O[C@H](C(=O)O)[C@@H](O)[C@H](O[C@@H]7O[C@H](CO)[C@H](O)[C@H](O)[C@H]7O[C@@H]7O[C@@H](C)[C@H](O)[C@@H](O)[C@H]7O[C@@H]7OC[C@](O)(CO)[C@H]7O)[C@H]6O[C@@H]6O[C@H](CO)[C@H](O)[C@H](O)[C@H]6O)C(C)(C)C5CC[C@]42C)O[C@@H](O)[C@]12C3CC(C)(C)[C@@H](OC(=O)/C=C/c1ccc(O)c(O)c1)[C@@H]2OC(=O)/C=C/c1ccccc1 (stereo not given in full)
inactive: outcome [1] inactive [at 9.52 µM] | activity change, negative = inhibition [2] -12% [at 9.73 µM] | outcome [3] inactive [at 11.6 µM] | activity change, negative = thiol reactive [4] 97% [at 11.5 µM] | activity, negative = inhibition [5] 1.63% [at 11.6 µM]

CC[C@H](C)[C@@H]1NC(=O)[C@H](Cc2ccc(OC)cc2)NC(=O)CCCSC[C@@H](C(=O)N2CCC[C@H]2C(=O)N[C@@H](CC(C)C)C(=O)NCC(N)=O)NC(=O)[C@H](CC(N)=O)NC(=O)[C@H](CCC(N)=O)NC1=O (Y(Me)IQNCPLG-NH2; linker N-5 via X6)
inactive: Potency [1] | Potency [2] | Potency [3] | Potency [4] | Potency [5]

CC(=O)c1c(O)cc2cccc3c2c1CC(C)(O)O3 (stereo not given)
active: Potency [4] 5.32 µM
inactive: Potency [1] | Potency [2] | Potency [3] | Potency [5]

CC(C)C(=O)O[C@@H]1[C@@H](O)[C@@H](O[C@H]2O[C@H](CO)[C@@H](O)[C@H](O)[C@H]2O)O[C@H](CO)[C@H]1O
inactive: Potency [1] | Potency [2] | Potency [3] | Potency [4] | Potency [5]

O=C1N(CC2CCCCN2)CCN1c1ccccc1 (stereo not given)
inactive: Potency [1] | Potency [2] | Potency [3] | Potency [4] | Potency [5]

O=C(OCc1cccc(O)c1O[C@@H]1O[C@H](CO)[C@@H](O)[C@H](O)[C@H]1O)C1(O)C(=O)C2C=CC1C1C=CC(=O)C(O)(C(=O)OCc3cccc(O)c3O[C@@H]3O[C@H](CO)[C@@H](O)[C@H](O)[C@H]3O)C21 (stereo not given in full)
inactive: Potency [1] | Potency [2] | outcome [3] inactive [at 11.6 µM] | activity change, negative = thiol reactive [4] 11.6% [at 11.5 µM] | activity, negative = inhibition [5] 1.93% [at 11.6 µM]

COC(=O)[C@@]1(C)CC[C@]2(C(=O)O[C@@H]3O[C@H](CO)[C@@H](O)[C@H](O)[C@H]3O)CC[C@]3(C)C(=CCC4[C@@]5(C)CC[C@H](O[C@@H]6O[C@H](C(=O)O)[C@@H](O)[C@H](O)[C@H]6O)C(C)(C)C5CC[C@]43C)[C@@H]2C1 (stereo not given in full)
inactive: Potency [1] | Potency [2] | activity change, negative = inhibition [3] -8.19% [at 11.6 µM] | activity change, negative = thiol reactive [4] 77.9% [at 11.5 µM] | activity, negative = inhibition [5] -2.3% [at 11.6 µM]

C[C@@H]1O[C@@H](O[C@H]2[C@H](O[C@H]3CC[C@@]4(C)C(CC[C@]5(C)C4CC=C4C6CC(C)(C)CC[C@]6(C(=O)O[C@@H]6O[C@H](CO[C@@H]7O[C@H](CO)[C@@H](O[C@@H]8O[C@@H](C)[C@H](O)[C@@H](O)[C@H]8O)[C@H](O)[C@H]7O)[C@@H](O)[C@H](O)[C@H]6O)CC[C@]45C)[C@]3(C)CO)OC[C@H](O)[C@@H]2O)[C@H](O)[C@H](O)[C@H]1O (stereo not given in full)
inactive: outcome [1] inactive [at 9.52 µM] | activity change, negative = inhibition [2] -7.52% [at 9.73 µM] | outcome [3] inactive [at 11.6 µM] | activity change, negative = thiol reactive [4] 181% [at 11.5 µM] | activity, negative = inhibition [5] 0.304% [at 11.6 µM]

COc1c(C(CC(C)C)OC(C)=O)ccc(Oc2c(O)cc(C)cc2/C=C/C(C)=O)c1C(=O)O (stereo not given)
inactive: Potency [1] | Potency [2] | Potency [3] | Potency [5]
active: Potency [4] 4.62 µM

CC1CCCC2OC2C(=O)c2c(O)cc(O)cc2CC(=O)O1 (stereo not given)
active: Potency [4] 8.44 µM
inactive: Potency [1] | Potency [2] | Potency [3] | Potency [5]

C[C@]12C=CC(=O)C=C1CC[C@@H]1[C@@H]2[C@@H](O)C[C@@]2(C)[C@H]1CC[C@]2(O)C(=O)COC(=O)CCC(=O)O
inactive: Potency [1] | Potency [2] | Potency [3] | Potency [4] | Potency [5]

C[C@@H]1O[C@@H](O[C@H]2[C@H](OC(=O)[C@]34CCC(C)(C)C[C@H]3C3=CCC5[C@@]6(C)CC[C@H](O[C@@H]7O[C@H](CO[C@@H]8OC[C@H](O)[C@H](O)[C@H]8O)[C@@H](O)[C@H](O)[C@H]7O)C(C)(C)C6CC[C@@]5(C)[C@]3(C)C[C@H]4O)OC[C@@H](O)[C@@H]2O)[C@H](O)[C@H](O)[C@H]1O[C@@H]1OC[C@H](O)[C@H](O[C@@H]2OC[C@@H](O)[C@H](O)[C@H]2O)[C@H]1O (stereo not given in full)
inactive: outcome [1] inactive [at 9.52 µM] | activity change, negative = inhibition [2] -4.93% [at 9.73 µM] | activity change, negative = inhibition [3] 1.47% [at 11.6 µM] | activity change, negative = thiol reactive [4] 146% [at 11.5 µM] | activity, negative = inhibition [5] -4.62% [at 11.6 µM]

C[C@@H]1O[C@@H](O[C@H]2[C@H](O[C@H]3CO[C@@H](O[C@H]4CC[C@@]5(C)C(CC[C@]6(C)C5CC[C@]57OC[C@@]8(CC[C@](C)(CO)CC85)[C@H](O)C[C@]76C)C4(C)C)[C@H](O[C@@H]4O[C@H](CO)[C@@H](O)[C@H](O)[C@H]4O)[C@H]3O)O[C@H](CO)[C@@H](O)[C@@H]2O)[C@H](O)[C@H](O)[C@H]1O (stereo not given in full)
inactive: Potency [1] | Potency [2] | activity change, negative = inhibition [3] 0.85% [at 11.6 µM] | activity change, negative = thiol reactive [4] 26.5% [at 11.5 µM] | activity, negative = inhibition [5] -0.449% [at 11.6 µM]

Reference: PubChem BioAssay (NCATS)
